Screen size: about 13,000 compounds; about 3,200 (25%) showed an effect of 50% or more. Some of the results follow.
system: P. falciparum stage V gametocytes; set-up: BacTiter-Glo ATP luminescence viability of purified stage V gametocytes in 384-well plates, per cent inhibition versus DMSO; settings: 48 h, 5 µM; inhibitor

Compound	% Inhibition [%]
O=C(Nc1ccc(-c2cccc(-c3nc4ccc(F)cc4[nH]3)c2)cc1)c1ccncc1 [TCMDC-136957]	-5.175
CC1(C)NC(N)=NC(=N)N1OCC1CCCCC1 [TCMDC-131616]	-0.7745
Cc1nc(-c2cccc(Nc3nccc(NCC(O)c4cccc(F)c4)n3)c2)cs1 (stereo not drawn) [TCMDC-136571]	-23.01
CN(C)CCOc1ccc2c(c1)CN(C)CC2c1ccccc1 (stereo not drawn) [TCMDC-131410]	7.627
O=C(NC1CC1)c1ccc(N2CCC(Oc3ccc(F)cc3)CC2)nc1 [TCMDC-134053]	8.582
COc1ccc(C2CCC(NCCCCNC(=O)c3ccc(NC(=O)c4ccc(Cl)cc4)cc3)CC2)cc1 (stereo not drawn) [TCMDC-138582]	60.8
C=C(F)c1sc(CNCCCNc2nc3ccccc3[nH]2)c(C)c1Br [TCMDC-141307]	13.46
CC(=O)Nc1ncc(C(=O)Nc2cccc(-c3ccc(-c4nc5cc(C(F)(F)F)ccc5[nH]4)s3)c2)s1 [TCMDC-136915]	15.71
Cc1ccc(-n2ncc(C(=O)Nc3cc(Cl)cc(Cl)c3)c2C2CCNCC2)cc1C [TCMDC-124409]	57.45
CC(C)Sc1nc2c(c(=O)n1Cc1ccco1)C1(CCCCC1)Cc1ccccc1-2 [TCMDC-125100]	0.5988
CC1(C)N=C(N)N=C(N)N1OCCc1ccc(N)cc1 [TCMDC-131632]	14.77
CS(=O)(=O)CCNCc1nc(-c2ccc3ncnc(Nc4ccc(OCc5cccc(F)c5)c(Cl)c4)c3c2)cs1 [TCMDC-138499]	-12.17
CCc1cc2c3c(N)nc(N)nc3ccc2n1C(C)CC (stereo not drawn) [TCMDC-137308]	10.89
CC(C)(C)c1ccc(Cn2c(=N)n(CC(=O)c3ccc(-c4ccccc4)cc3)c3ccccc32)cc1 [TCMDC-124030]	98.24
CCCN(CC)CCOC(=O)c1ccccc1 [TCMDC-131376]	17.72
CC1CCN(CCNC(=O)c2ccc3c(=O)n(Cc4ccc(Cl)cc4)c(=S)[nH]c3c2)CC1 [TCMDC-125693]	-28.57
COc1ccccc1-c1nc2c(ccc3nc(N)nc(N)c32)[nH]1 [TCMDC-137976]	123.3
Clc1ccc(NC(=NCCCCCCCN=C(Nc2ccc(Cl)cc2)Nc2ccc(Cl)cc2)Nc2ccc(Cl)cc2)cc1 [TCMDC-137529]	128.8
COc1ccc(CCC(C)N2CC(N)C(c3cn(C)c4cnccc34)C2)cc1 (stereo not drawn) [TCMDC-124826]	30.72
CC(C)CNCc1cccc(-c2ccc(CN(C(=O)Nc3ccccc3)C3CCN(Cc4ccccc4)CC3)cc2)c1 [TCMDC-140597]	96.79
CN1CCN(c2ccnc3ccc(NC(=O)Nc4cccc5c(C#N)cccc45)cc23)CC1 [TCMDC-139344]	-1.771

Source: PMC4552634, “A New Set of Chemical Starting Points with Plasmodium falciparum Transmission-Blocking Potential for Antimalarial Drug Discovery” (PLoS ONE, 2015)
